Test results from PubChem BioAssay (NCI).
The panel holds about 83,000 compounds, 20% with a hit somewhere; the sample as a whole holds those more often.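 In brief: 96-well plates, 48 h treatment, single concentration, percent growth endpoint.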 Calls of active or inactive are those of the source. The calls were made as follows: active = growth percent below 10; inactive = the rest.

Tests used:
Experiment in all cases: NCI-60 one-dose screen, 48 h (100 = growth as untreated, 0 = no growth, -100 = all killed)
Settings in all cases: 10 µM unless noted
SR leukemia = test system: SR leukemia
RPMI-8226 leukemia = test system: RPMI-8226 leukemia
OVCAR-8 ovarian = test system: OVCAR-8 ovarian
OVCAR-5 ovarian = test system: OVCAR-5 ovarian
SK-OV-3 ovarian = test system: SK-OV-3 ovarian
IGROV1 ovarian = test system: IGROV1 ovarian
OVCAR-3 ovarian = test system: OVCAR-3 ovarian
HS 578T breast = test system: HS 578T breast
NCI/ADR-RES ovarian = test system: NCI/ADR-RES ovarian
T-47D breast = test system: T-47D breast
BT-549 breast = test system: BT-549 breast
MDA-MB-435 melanoma = test system: MDA-MB-435 melanoma
SW-620 colon = test system: SW-620 colon
MCF7 breast = test system: MCF7 breast
HCT-116 colon = test system: HCT-116 colon
HCC-2998 colon = test system: HCC-2998 colon
KM12 colon = test system: KM12 colon
OVCAR-4 ovarian = test system: OVCAR-4 ovarian

Measured: growth

CC(=O)c1cc2c(N)c(C(=O)Nc3cccc4ccncc34)sc2nc1C
active: MDA-MB-435 melanoma 6.83%
inactive: SR leukemia 49.8% | RPMI-8226 leukemia 103% | OVCAR-8 ovarian 108% | OVCAR-5 ovarian 106% | SK-OV-3 ovarian 93.4% | IGROV1 ovarian 101% | OVCAR-3 ovarian 103% | HS 578T breast 91.3% | NCI/ADR-RES ovarian 108% | T-47D breast 97.1% | BT-549 breast 102% | SW-620 colon 101% | MCF7 breast 83.7% | HCT-116 colon 102% | HCC-2998 colon 107% | KM12 colon 101%

O=C(/C(=C/c1ccc([N+](=O)[O-])cc1)SCc1ccc(F)cc1)c1ccc(F)cc1
active: SR leukemia 6.69% | RPMI-8226 leukemia -28.7% | MCF7 breast 9.8% | HCT-116 colon -25.2%
inactive: OVCAR-8 ovarian 93.1% | OVCAR-5 ovarian 97.9% | SK-OV-3 ovarian 103% | IGROV1 ovarian 78% | OVCAR-3 ovarian 82.9% | HS 578T breast 89.2% | NCI/ADR-RES ovarian 77.1% | T-47D breast 79.8% | BT-549 breast 98.2% | MDA-MB-435 melanoma 85% | HCC-2998 colon 88.4% | KM12 colon 59.8%

O=C(Nc1ncc(Cc2cc(Cl)ccc2Cl)s1)c1cccs1
active: MDA-MB-435 melanoma 4.2%
inactive: SR leukemia 22.9% | RPMI-8226 leukemia 57.2% | OVCAR-8 ovarian 74.4% | OVCAR-5 ovarian 73.9% | SK-OV-3 ovarian 72.1% | IGROV1 ovarian 59.3% | OVCAR-3 ovarian 65.2% | HS 578T breast 74.3% | NCI/ADR-RES ovarian 34.7% | T-47D breast 44.8% | BT-549 breast 74.6% | SW-620 colon 48.5% | MCF7 breast 32.5% | HCT-116 colon 35.3% | HCC-2998 colon 58.4% | KM12 colon 31.2%

Cc1ccc(NC(=O)c2cc(-c3nc4ccccc4s3)c(=O)n(NS(=O)(=O)c3ccc(Cl)cc3)c2N)cc1
inactive: SR leukemia 95% | RPMI-8226 leukemia 94.6% | OVCAR-8 ovarian 103% | OVCAR-5 ovarian 110% | SK-OV-3 ovarian 108% | IGROV1 ovarian 99.7% | OVCAR-3 ovarian 103% | HS 578T breast 104% | NCI/ADR-RES ovarian 105% | T-47D breast 98.7% | BT-549 breast 115% | MDA-MB-435 melanoma 99.4% | SW-620 colon 111% | MCF7 breast 93.7% | HCT-116 colon 95.6% | HCC-2998 colon 118% | KM12 colon 98.8%

CCOC(=O)C1=C(C)NC(SCc2cc(=O)oc3ccc(F)cc23)=N[C@@H]1c1cccc2ccccc12
inactive: SR leukemia 83.5% | RPMI-8226 leukemia 90.5% | OVCAR-8 ovarian 89.5% | OVCAR-5 ovarian 119% | SK-OV-3 ovarian 92.5% | IGROV1 ovarian 99.4% | OVCAR-3 ovarian 92.4% | HS 578T breast 106% | NCI/ADR-RES ovarian 98.7% | T-47D breast 82.4% | BT-549 breast 102% | MDA-MB-435 melanoma 99.1% | SW-620 colon 101% | MCF7 breast 84.3% | HCT-116 colon 76.9% | HCC-2998 colon 105% | KM12 colon 97.7%

COc1ccc(C(=O)C2C(C#N)C(C#N)C3C=Cc4ccccc4N32)cc1 (configuration not stated)
active: OVCAR-3 ovarian -11.9% | NCI/ADR-RES ovarian -7.8% | MDA-MB-435 melanoma -47.8% | MCF7 breast 9.25%
inactive: SR leukemia 21.3% | RPMI-8226 leukemia 29.9% | OVCAR-8 ovarian 27.6% | OVCAR-5 ovarian 31.4% | SK-OV-3 ovarian 55.2% | IGROV1 ovarian 23.2% | HS 578T breast 14.4% | T-47D breast 42.5% | BT-549 breast 63.9% | SW-620 colon 26.5% | HCT-116 colon 15.9% | HCC-2998 colon 33.6%

N#C/C(=C\c1ccc([N+](=O)[O-])s1)c1nc2cc(Br)ccc2s1
inactive: OVCAR-5 ovarian 20.5% | SK-OV-3 ovarian 10.1% | KM12 colon 16.2%
active: SR leukemia -18.3% | RPMI-8226 leukemia -43.5% | OVCAR-8 ovarian -19.7% | OVCAR-4 ovarian -11.6% | IGROV1 ovarian -32.7% | OVCAR-3 ovarian -28.6% | T-47D breast 4.46% | MDA-MB-435 melanoma 0.206% | MCF7 breast -14.2% | HCT-116 colon -66.4% | HCC-2998 colon -8.27%

COc1cc2c(c(OC)c1OC)-c1ccc(NNC(=S)N(Cc3cccc(C[N+](Cc4cccc(CNC56CC7CC(CC(C7)C5)C6)c4)(Cc4cccc(CNC56CC7CC(CC(C7)C5)C6)c4)Cc4cccc(CN(C(=S)NNc5ccc6c(cc5=O)[C@@H](NC(C)=O)CCc5cc(OC)c(OC)c(OC)c5-6)C56CC7CC(CC(C7)C5)C6)c4)c3)C34CC5CC(CC(C5)C3)C4)c(=O)cc1[C@@H](NC(C)=O)CC2 (some centres not stated)
active: SR leukemia -49.9% | RPMI-8226 leukemia -46.6% | HS 578T breast 7.62% | BT-549 breast -4.6% | MDA-MB-435 melanoma -9.46% | SW-620 colon 3.6% | MCF7 breast -24.6% | HCT-116 colon -54.6% | HCC-2998 colon -58.4% | KM12 colon 4.25%
inactive: OVCAR-8 ovarian 16.1% | OVCAR-5 ovarian 37% | SK-OV-3 ovarian 37% | IGROV1 ovarian 10.6% | OVCAR-3 ovarian 20.7% | NCI/ADR-RES ovarian 76.3% | T-47D breast 51.8%

Cc1cnc(C(=O)Nc2nc3ccc(S(=O)(=O)Nc4ccc(C5(C(F)(F)F)CC5)cc4)cc3[nH]2)cn1
inactive: SR leukemia 18.9% | OVCAR-8 ovarian 25.8% | OVCAR-5 ovarian 38.8% | SK-OV-3 ovarian 36.9% | IGROV1 ovarian 31.4% | NCI/ADR-RES ovarian 15.8% | T-47D breast 21.6% | BT-549 breast 40.6% | SW-620 colon 15% | MCF7 breast 17.4% | HCT-116 colon 19.5% | HCC-2998 colon 42.4% | KM12 colon 16%
active: RPMI-8226 leukemia 6.96% | OVCAR-3 ovarian -19.3% | HS 578T breast 8.52% | MDA-MB-435 melanoma -77.5%

CCCCCOc1ccc(/C=N/Nc2cc(C)nc3ccc(Cl)cc23)cc1
active: SR leukemia -21.9% | RPMI-8226 leukemia -23.1% | OVCAR-8 ovarian -43.1% | OVCAR-4 ovarian -14.1% | IGROV1 ovarian -76.8% | OVCAR-3 ovarian -79.4% | MDA-MB-435 melanoma -75.6% | SW-620 colon -73.8% | MCF7 breast -73.6% | HCT-116 colon -64.5% | HCC-2998 colon -67.7% | KM12 colon -84.6%
inactive: OVCAR-5 ovarian 93.7% | SK-OV-3 ovarian 90.4% | T-47D breast 68.6% | BT-549 breast 103%

Cc1ccc(C(=O)/C(=C\c2ccc([N+](=O)[O-])cc2)S(=O)Cc2ccc(Cl)cc2)cc1 (configuration not stated)
inactive: OVCAR-8 ovarian 25.6% | OVCAR-5 ovarian 45.8% | SK-OV-3 ovarian 106% | OVCAR-3 ovarian 22.4% | HS 578T breast 36.9% | NCI/ADR-RES ovarian 30.5% | BT-549 breast 62% | MDA-MB-435 melanoma 50.1% | MCF7 breast 15.2% | HCC-2998 colon 58.8%
active: SR leukemia 6.07% | RPMI-8226 leukemia -28.1% | IGROV1 ovarian 1.23% | T-47D breast -19.1% | HCT-116 colon -50.1%

N=C(N)c1ccc(OCCCCCCCCCCOc2ccc(C(=N)N)cc2)cc1
active: SR leukemia -60.4% | RPMI-8226 leukemia -59.8% | OVCAR-8 ovarian -74.5% | OVCAR-5 ovarian -91.5% | SK-OV-3 ovarian -91.4% | IGROV1 ovarian -80.7% | OVCAR-3 ovarian -92.4% | HS 578T breast -56.9% | T-47D breast -59.1% | BT-549 breast -84.5% | MDA-MB-435 melanoma -94.6% | SW-620 colon -91.3% | MCF7 breast -71.7% | HCT-116 colon -99.7% | HCC-2998 colon -94.9% | KM12 colon -87.9%
inactive: NCI/ADR-RES ovarian 87.1%

CCCCCC(=O)Oc1ccc(/C(=C(/C)Cc2ccc(OC)cc2)c2ccc(OCCCN(C)C)cc2)cc1
inactive: SR leukemia 10.9% | RPMI-8226 leukemia 82.7% | OVCAR-8 ovarian 96.2% | OVCAR-5 ovarian 96.4% | OVCAR-4 ovarian 71.4% | SK-OV-3 ovarian 81.5% | IGROV1 ovarian 63.9% | OVCAR-3 ovarian 86.5% | NCI/ADR-RES ovarian 88.2% | T-47D breast 51.2% | MDA-MB-435 melanoma 53.2% | SW-620 colon 82.4% | MCF7 breast 20.1% | HCT-116 colon 56.5% | HCC-2998 colon 69.3% | KM12 colon 73.6%

Cc1nnc2c(Cc3ccccc3)nc3ccccc3n12
inactive: SR leukemia 94.6% | RPMI-8226 leukemia 93.2% | OVCAR-8 ovarian 104% | OVCAR-5 ovarian 90.7% | SK-OV-3 ovarian 99.1% | IGROV1 ovarian 121% | OVCAR-3 ovarian 94% | HS 578T breast 104% | NCI/ADR-RES ovarian 87.4% | T-47D breast 92.4% | BT-549 breast 91.8% | MDA-MB-435 melanoma 93.2% | SW-620 colon 97.3% | MCF7 breast 97.9% | HCT-116 colon 93.1% | HCC-2998 colon 97.8%

COc1ccc(C(=O)C2C(C#N)C(C#N)C3c4ccccc4C=CN23)cc1 (configuration not stated)
inactive: SR leukemia 105% | RPMI-8226 leukemia 73.1% | OVCAR-5 ovarian 101% | SK-OV-3 ovarian 93.6% | IGROV1 ovarian 81% | OVCAR-3 ovarian 92.2% | HS 578T breast 95.1% | NCI/ADR-RES ovarian 87.9% | T-47D breast 61.5% | BT-549 breast 95% | MDA-MB-435 melanoma 96.1% | SW-620 colon 99.7% | MCF7 breast 91.3% | HCT-116 colon 86.1% | HCC-2998 colon 101% | KM12 colon 98.3%
active: OVCAR-8 ovarian -4.32%

COc1ccccc1NC(=O)C1CC(c2ccc(F)cc2)=NO1 (configuration not stated)
inactive: SR leukemia 101% | RPMI-8226 leukemia 97.1% | OVCAR-8 ovarian 98.1% | OVCAR-5 ovarian 108% | SK-OV-3 ovarian 112% | IGROV1 ovarian 105% | OVCAR-3 ovarian 110% | HS 578T breast 94.1% | NCI/ADR-RES ovarian 95.8% | T-47D breast 93.9% | BT-549 breast 112% | MDA-MB-435 melanoma 103% | SW-620 colon 102% | MCF7 breast 90.8% | HCT-116 colon 103% | HCC-2998 colon 90.1% | KM12 colon 101%
